Bioassay records deposited in PubChem BioAssay by National Center for Advancing Translational Sciences (NCATS).
PI5P4Ka inh: blocks human PI5P4K alpha kinase activity; AID 652105; PI5P4Kalpha enzyme, ADP-Glo luminescence, 60 min; active compounds read low; max response, %; actives 1.2% (n = 330,000); P48426; active means max response of -50% or lower; inconclusive means between -30% and -50%; inactive means -30% or higher; further: value at the top dose of about 77 µM; on the % scale 0 is the no-effect control and ±100 the full control effect
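Quantitative HTS of the MLSMR library against PI5P4Kalpha with substrate. ATP added last at 5 microM final; room temperature, 60 minutes. Remaining ATP depleted, ADP converted and read as luminescence.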
POLB inh: inhibitors of human DNA polymerase beta; P06746; Pol beta primer extension/strand displacement, fluorescence kinetic; Potency, µM (highest dose often 114 µM), without a hit: at the highest dose activity change, negative = inhibition, actives largely listed as inhibitors; actives 1.3% (n = 340,000); further: potency means the concentration at half of the fitted maximal effect; on the % scale 0 is the no-effect control and ±100 the full control effect
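Curves were derived by four-parameter Hill fits of normalized qHTS data. The kinetic fluorescent primer-extension read was taken at 0 and 10 min after 50 nM substrate, following a 15 min room-temperature preincubation of 10 nM enzyme with compounds.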
POLK inh: inhibitors of human DNA polymerase kappa; purified Pol kappa, fluorescent DNA synthesis assay, 10 min; Potency, µM (series often up to 107 µM), for the others: at the top dose activity, negative = inhibition, usual class: inhibitors; actives 0.53% (n = 400,000); further: potency means the concentration at half of the fitted maximal effect; on the % scale 0 is the no-effect control and ±100 the full control effect
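Kinetic fluorescence readout at 0 and 10 min followed reaction start with substrate at 50 nM final. Beforehand, enzyme (10 nM Pol kappa) stood 15 min with compound at room temperature; buffer-only wells were negative controls.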
FEN1 inhibitor: blocks human flap endonuclease 1. Recombinant FEN1 flap cleavage, fluorescence, 15 min. Potency, µM (doses to about 114 µM), for the others: at the top dose activity change, negative = inhibition, most hits filed as inhibitors. actives 0.35% (n = 390,000); further: potency means the concentration at half of the fitted maximal effect; on the % scale 0 is the no-effect control and ±100 the full control effect; nearly all actives have a fitted effect of over 65% in size
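Concentration–response screening of FEN1 (10 nM): 15 min compound preincubation at room temperature, reaction started with 50 nM substrate and read at 0 and 15 min. Corrected, normalized data were fitted by a four-parameter Hill equation.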
Pol iota inh: blocks human DNA polymerase iota activity. actives 1% (n = 390,000). Pol iota fluorescent replication assay, 10 min. AID 588590. Q9UNA4. Potency, µM (series often up to 115 µM), without a hit: at the highest dose activity, negative = inhibition, actives largely listed as inhibitors; further: potency means the concentration at half of the fitted maximal effect
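Pol iota at 10 nM preincubated 15 min with compounds at room temperature; reaction started with fluorescent substrate, 50 nM final. Fluorescence read kinetically at 0 and 10 min; buffer-only wells as negative control.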
POLH inh: DNA polymerase eta (human) inhibition; Q9Y253; Potency, µM (series often up to 114 µM), for inactives: at the highest dose activity change, negative = inhibition, hits mostly inhibitors; actives 1.2% (n = 390,000); recombinant Pol eta, fluorescent DNA replication assay; further: potency means the concentration at half of the fitted maximal effect; on the % scale 0 is the no-effect control and ±100 the full control effect
Target sequence (Q9Y253 whole entry, looked up): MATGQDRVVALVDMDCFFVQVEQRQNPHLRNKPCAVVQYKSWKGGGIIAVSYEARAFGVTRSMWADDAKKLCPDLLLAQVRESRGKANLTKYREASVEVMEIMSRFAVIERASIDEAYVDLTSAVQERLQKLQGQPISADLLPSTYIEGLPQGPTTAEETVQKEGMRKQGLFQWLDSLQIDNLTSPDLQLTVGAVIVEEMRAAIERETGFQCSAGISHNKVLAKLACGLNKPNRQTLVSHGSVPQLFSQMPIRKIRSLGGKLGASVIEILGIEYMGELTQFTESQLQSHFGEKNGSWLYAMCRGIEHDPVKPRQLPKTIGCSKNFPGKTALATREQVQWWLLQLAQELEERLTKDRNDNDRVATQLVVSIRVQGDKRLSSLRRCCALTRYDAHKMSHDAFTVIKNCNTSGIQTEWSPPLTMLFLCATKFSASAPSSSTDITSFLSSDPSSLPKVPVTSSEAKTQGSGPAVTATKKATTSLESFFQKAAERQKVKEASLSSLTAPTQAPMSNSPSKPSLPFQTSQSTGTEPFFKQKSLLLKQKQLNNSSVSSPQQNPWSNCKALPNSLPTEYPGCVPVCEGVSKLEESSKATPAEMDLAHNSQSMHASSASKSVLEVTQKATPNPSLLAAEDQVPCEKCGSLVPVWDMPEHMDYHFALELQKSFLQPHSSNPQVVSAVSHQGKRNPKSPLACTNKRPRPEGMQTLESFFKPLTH
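Fluorescent replication assay: 50 nM final substrate added after a 15 min room-temperature compound preincubation with 10 nM enzyme. Signal taken at 0 min and again at 10 min.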
Starred values were filed as active, the others as inactive; ? = inconclusive; / = not tested or not shown; ! = repeats disagree; [ ] = remark or other dose. Sampled rows, rich in hits. Any-hit rate of the full collection: about 2.8%. Unless noted, the call rests on the fitted dose curve; in most records, active means well fitted curve in the direction sought with a large enough effect; inconclusive means small, poorly fitted or top-dose-only effect, or another doubt; inactive means no such curve, though single readings can be large; an effect the other way counts as inactive or inconclusive.

SMILES	PI5P4Ka inh	POLB inh	POLK inh	FEN1 inhibitor	Pol iota inh	POLH inh
O=C(O)CSc1ncnc2scc(-c3ccccc3)c12	-76*	-13%	2%	-1%	40%	-4%
COc1ccc(N2CC(NC(=O)/C=C\c3ccc4c(c3)OCO4)CC2=O)cc1 (centres undefined)	/	1%	-5%[60.1 µM]	-9%	10%	-8%
CCOc1cc(CNc2ccc(O)cc2)cc(Br)c1OCc1ccccc1F	4	-14%	-4%	?	-101%	-24%
N#CC1=C(N)Oc2n[nH]c(-c3cccs3)c2C1C1CCCCC1 (centres undefined)	?	-3%	-9%	-18%	8%	-3%
CCCN1C(=O)/C(=C/c2c(N3CCNC(=O)C3CC(=O)OC)nc3c(C)cccn3c2=O)SC1=S (centres undefined)	/	89µM*	/	/	/	/
O=C(O)C1C2C=CC(C2)C1C(=O)Nc1ccccc1Br (centres undefined)	-12	89µM*	-4%	7%	-11%	?
Cc1nc2c(C(=O)NCCc3ccccc3)c[nH]n2c(=O)c1Cc1ccc(F)cc1Cl	/	79µM*	-22%	?	?	-30%
CC1=Nc2ccc(C)cc2/C1=C/c1c(N)n2nc(CC(=O)N3CCOCC3)sc2nc1=O	-17	-1%	-6%	1%	26%	-20%
C#CC1(N2CCCCC2)CCCCC1	0	/	/	/	/	-24%
O=[N+]([O-])c1ccccc1SNc1ccccc1	3	/	/	/	/	-10%
C/C(=N\Nc1cccc(C(F)(F)F)c1)c1ccc(O)cc1	2	-16%	0%	-13%	105%	-15%
O=[N+]([O-])c1ccc2nc(-c3ccccc3)n(OCc3ccc(Cl)cc3)c2c1	-26	28µM*	?	1%	-5%	16µM*
Nc1ccc(O)c2c(=O)cc(-c3ccccc3Cl)oc12	-1	22µM*	-11%	-8%	-19%	-12%
CCOc1ccc(-c2nnc(SCC(=O)Nc3ccc4c(c3)c3ccccc3n4CC)n2N)cc1	-5	40µM*	-37%	-10%	50µM*	?
O=C(O)c1cc2cccc(S(=O)(=O)N3CCOCC3)c2cc1O	-73*	0%	-3%	4%	15%	-7%
COc1ccc(C)cc1NC(=O)CSc1nnc(-c2ccco2)n1N	5	-2%	-28%	1%	23%	13%
COc1cccc(C=C2SC(=S)NC2=O)c1	-60*	/	-4%	3%	-17%	12%
O=C(O)CCc1ccc(S(=O)(=O)Nc2ccccc2C(=O)NCCc2ccccc2)cc1	-2	7%	4%	15%	25%	4%
O=C(O)c1ccc(Cl)c(NC(=S)NC(=O)c2cccc(COc3ccccc3)c2)c1	8	25µM*	5%	-25%	78%	45µM*
O=C(NC(=S)Nc1cccc(S(=O)(=O)NC2=NCCC2)c1)c1cc(-c2ccco2)nc2ccccc12	-50*	40µM*	?	-10%	28µM*	?
CC1CCCCN1S(=O)(=O)c1ccc(S(=O)(=O)N2CCN(C)CC2)cc1 (centres undefined)	-10	-1%	9%	4%	112%	-14%
Cc1c(Cl)cnc(NC(=O)COC(=O)c2cccc(S(=O)(=O)N3c4ccccc4CC3C)c2)c1Cl (centres undefined)	-14	?	-22%	-11%	-14%	?
C#CCOc1c(/C=C\c2nc(O)c([N+](=O)[O-])c(=O)[nH]2)cc(Br)cc1OC	-68*	?	-43%	?	?	35µM*
COCCN(C(=O)c1cc(-c2ccco2)nc2ccccc12)c1c(N)n(Cc2ccccc2)c(=O)[nH]c1=O	-84*	/	?	?	18µM*	22µM*
O=C(CCn1c(=O)oc2cc(Cl)ccc21)Nc1ccc(N2CCOCC2)cc1	12	33%	1%	8%	100%	-15%
SMILES	PI5P4Ka inh	POLB inh	POLK inh	FEN1 inhibitor	Pol iota inh	POLH inh
CCOC(=O)C(C)Sc1nc(-c2ccco2)cc(C(F)(F)F)c1C#N (centres undefined)	-56*	-1%	-15%	-7%	?	-16%
O=c1c2ccccc2nc(SCc2cc(=O)n3ccsc3n2)n1CCCO	/	32µM*	/	/	/	/
Oc1c(Cl)cc(Cl)cc1C=Nc1ccc(Br)cc1	-55*	5%	-10%	-9%	-4%	?
Cc1c(Cl)cccc1NC(=O)Nc1ccc2snnc2c1	/	-29%	-7%	8%	6%	-16%
Nc1cc(C(=O)OCC(=O)c2ccc(CC(=O)N3CCOCC3)s2)ccc1Cl	-52*	/	?	-21%	13µM*	28µM*
Cc1cc(Nc2cccc(Br)c2)n2c(nc3ccccc32)c1C#N	/	20%	-6%	-3%	11%	-8%
O=C(NC(=S)Nc1ccc(Cl)c(C(=O)O)c1)c1cccc(COc2ccccc2)c1	?	40µM*	-22%	-10%	-11%	79µM*
Cc1cccc(Nc2nnc(SC/C(O)=C(\C#N)c3nc4ccccc4[nH]3)s2)c1	-54*	?	-18%	-8%	-5%	?
O=[S+]([O-])([O-])c1ccc2c(c1)cc([S+](=O)([O-])[O-])c1nn(-c3ccc(/C=C/c4ccc(-n5nc6c([S+](=O)([O-])[O-])cc7cc([S+](=O)([O-])[O-])ccc7c6n5)cc4[S+](=O)([O-])[O-])c([S+](=O)([O-])[O-])c3)nc12	/	/	10µM*	?	?	/
N#Cc1cc2c(N)c(C(=O)Nc3ccccc3)sc2nc1N	/	-26%	/	/	/	/
O=C(/C=C/c1ccccc1Cl)NC1CCS(=O)(=O)C1 (centres undefined)	-69*	-2%	-3%	-2%	-11%	-16%
CCOC(=O)c1ccc(-n2nc(C)cc2C)cc1	2	25%	-8%	14%	11%	0%
Cc1ccc(NC(=O)Cn2nnc(C(=O)NCCc3ccccc3)c2N)cc1C	/	?	?	15%	89µM*	-24%
O=C(COC(=O)C1CC2C=CC1C2)NCc1ccc(F)cc1 (centres undefined)	-6	22%	-2%	3%	21%	-12%
CN(CC(=O)Nc1ccc(F)c(F)c1F)C(=O)/C=C/c1ccc(Cl)cc1	-9	4%[57.1 µM]	-8%	-3%	0%	-7%
O=C(/C=C/c1cnc2ccccc2n1)NC12CC3CC(CC(C3)C1)C2	0	56µM*	-17%	-1%	2%	3%
O=C(CCc1ccc(O)cc1)c1c(O)cc(O)cc1O[C@H]1OC(CO)C(O)C(O)C1O (some centres undefined)	/	/	-12%[60.1 µM]	/	/	/
CC(=O)NCc1ccc(C(=O)COC(=O)COc2ccc(Cl)c(C)c2)s1	-9	/	-23%	-20%	?	-10%
O=C(O)c1cc(-c2ccc(/C=N/Nc3ccc(Cl)cc3)o2)ccc1Cl	/	-20%	-23%	-23%	?	?
O=c1[nH]nc(-c2n[nH]c(=O)o2)o1	-1	/	-21%	-5%	6%	-5%
CC(NC(=O)CCCn1c(=O)c2cccn2c2cccnc21)c1ccccc1 (centres undefined)	/	12%	2%	1%	263%	4%
Cc1nc(N2CCCCC2)sc1C(=O)c1ccc(SCCO)c([N+](=O)[O-])c1	-68*	-2%	-8%	-19%	71%	-17%
CC1=C(C(=O)OCc2ccccc2)C(c2ccccc2Cl)NC(=O)N1CCCC(=O)O (centres undefined)	-73*	15%	9%	-1%	14%	-14%
